An excerpt weighted towards active compounds, which were near 12% of everything screened.
KCC2 mod – modulators of human KCC2 chloride dependent transport; Q9H2X9; KCC2 cells, thallium flux FluoZin-2 fluorescence; B-score of Tl+ flux slope (higher = more flux/activation; lower = inhibition) at 10 µM; hit rate 2.2% among 190,000;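 active means thallium flux slope and its plate-corrected score both differing from the plate sample mean at a set confidence after two filtering rounds, in either direction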;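 further: slope of fluorescence scaled to starting intensity during 10 to 20 s after thallium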
Lmaj promast – Leishmania major promastigote growth inhibition | Leishmania major promastigotes, resazurin fluorescence viability | inhibition, % at 10 µM | hit rate 9% among 200,000 | AID 1063; in the data active means inhibition above about 50%;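 further: promastigotes grown with compound for 44 hours at 28 °C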
Insulin prom inh – TRM-6 insulin promoter activity inhibition; AID 1273; TRM-6 cells (human fetal islet line), insulin promoter-eGFP reporter, imaging; reporter expression induced with tamoxifen; hit rate 0.9% among 130,000; inhibition, % at 2 µM;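 active means inhibition above the mean plus 3 SD, with well images judged a real hit on visual review, cut at about 60% in these data, passing the limit was not always enough; inconclusive means inhibition over the cutoff but images rejected on review; inactive means inhibition not above the cutoff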
WT yeast gro inh – growth inhibition of WT yeast, mitochondrial fusion screen. mitochondrial fusion phenotypic screen, WT strain. inhibition, % at 10 µM. hit rate 2.1% among 190,000. AID 1362; in the data active means inhibition above about 58%; tested in S. cerevisiae
ROMK primary – modulates human ROMK potassium channel activity | B-score at 10 µM | hit rate 2% among 130,000 | Tet-inducible ROMK, thallium flux fluorescence; actives lie on both sides;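 active means signal ratio slope over the read window, or its plate-corrected B-score, at least 3 SD from the plate mean, either direction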;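 further: B-score of the F/F0 ratio slope over 7 to 12 s after thallium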
Target sequence (P48048 whole entry, looked up): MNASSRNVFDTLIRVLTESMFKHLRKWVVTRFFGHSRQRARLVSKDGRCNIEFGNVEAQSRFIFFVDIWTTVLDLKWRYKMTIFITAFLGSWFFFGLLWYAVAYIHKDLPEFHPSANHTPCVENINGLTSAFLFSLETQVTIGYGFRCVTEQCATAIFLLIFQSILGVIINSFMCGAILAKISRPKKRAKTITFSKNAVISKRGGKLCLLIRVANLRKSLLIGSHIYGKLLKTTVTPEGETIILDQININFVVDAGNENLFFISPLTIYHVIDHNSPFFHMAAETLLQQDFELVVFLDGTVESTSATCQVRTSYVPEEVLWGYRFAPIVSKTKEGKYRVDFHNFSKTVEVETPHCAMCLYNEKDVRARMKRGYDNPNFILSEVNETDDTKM
Ins promoter up – MIN6 insulin promoter up-regulation | MIN6 insulin promoter-GFP reporter, high-content imaging; hits give high values | z-score at 5 µM | hit rate 0.3% among 190,000;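 active means z-score above 3 at 5 µM with at least 500 cells counted in the well; inconclusive means wells under 500 cells, flagged as cytotoxic or low count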
The depositor's hits bear a star; ? = inconclusive; · = no result shown.

SMILES	KCC2 mod	Lmaj promast	Insulin prom inh	WT yeast gro inh	ROMK primary	Ins promoter up
COc1cccc2sc(NNC(=O)COc3ccccc3)nc12	0.38	2	53	-7	0.55	0.04
CC1CCN(C(=O)CN(c2ccccc2)S(=O)(=O)N(C)C)CC1	0.034	29	-2	4	0.49	-1.4
CCCNC(=O)N1CCC(C(=O)c2ccc(F)cc2)CC1	0.26	-5	26	-17	·	-0.44
CCCn1c(N2CCN(C(=O)NCc3ccccc3)CC2)nc2ccccc21	-0.62	·	·	·	·	-0.31
Cc1cccc2cc(CN(CCN(C)C)C(=S)Nc3ccccc3)c(=O)[nH]c12	-0.056	79*	19	-4	-0.8	-0.35
COc1ccc(C2CC(c3ccc(Br)cc3)=NN2C(=O)CN2CCCC2)cc1 (stereo not drawn)	-0.25	·	·	·	·	-0.07
CCOc1ccc2nc(/N=C/c3c(C)[nH]n(-c4ccc(C)cc4)c3=O)sc2c1	69*	1	20	27	0.26	0.36
CCOC(=O)C1CCCN(C2CCN(Cc3nc(-c4ccccc4)no3)CC2)C1 (stereo not drawn)	·	73*	·	3	-0.88	-0.48
O=C/C(=C\Nc1ccccn1)c1nc2ccccc2o1	0.33	73*	-228	-3	-0.8	·
O=C(NC1CCCc2ccccc21)C1CCN(S(=O)(=O)N2CCCCCC2)CC1 (stereo not drawn)	-1.6	3	31	7	·	-1.3
Cc1ccc(-n2cc(-c3ccccc3)c3c(NN4CCOCC4)ncnc32)cc1	1.2	81*	4	28	-0.64	-0.05
COc1c(/C=N/Nc2ccc([N+](=O)[O-])cc2[N+](=O)[O-])c(C)nn1-c1ccccc1	0.52	1	18	33	·	·
COc1ccc(N(C(C)C(=O)N/N=C(\C)C(C)(C)C)S(C)(=O)=O)cc1 (stereo not drawn)	-0.079	-1	0	10	1.8	-0.15
O=C1CSC(=S)N1N=C1CCCCCC1	-0.4	-4	-11	2	0.035	2.2
CCOC(=O)c1c(C)[nH]c(C)c1C(=O)COC(=O)c1cccc(S(=O)(=O)N(CC)CC)c1	-0.99	99*	-14	-15	·	0.27
O=C(CNC(=O)c1cccc(F)c1)N/N=C/C=C/c1ccccc1	0.62	2	·	-16	·	0.7
CCC(C)N(C)C1CCN(C(=S)Nc2cccc(SC)c2)CC1 (stereo not drawn)	0.21	76*	·	-1	0.62	0.6
C#CCOCCOCCOCCNc1nc(N2CCN(C(=O)[C@H]([C@@H](C)CC)n3cc([C@@H](N)Cc4ccc(O)cc4)nn3)CC2)nc(N2CCN(C(=O)[C@H]([C@@H](C)CC)n3cc([C@@H](N)CC(C)C)nn3)CC2)n1	1.1	2	·	-13	·	0.02
CCCCOc1ccccc1N	0.95	-5	-8	50	·	-0.09
CNC(=O)c1ccc(-c2nc(-c3ccccc3)cs2)cc1	-0.68	13	·	6	-0.36	-0.02
CCCCNC(=S)N1CCn2cccc2C1c1ccccc1 (stereo not drawn)	0.9	33	0	33	0.11	·
Cc1oc(-c2ccccc2)[n+]([O-])c1C	-0.49	-4	·	69*	·	0.53
COc1ccc(OC)c(-n2c(SCC(=O)Nc3cc(C)on3)nnc2-c2c[nH]c3ccccc23)c1	·	100*	·	1	·	-0.23
O=C(CNC(=O)c1cccc(Br)c1)N/N=C/c1cn[nH]c1-c1ccccc1	-1.1	67*	-49	11	0.01	-0.17
CCCCC(=O)Nc1ccccc1C(=O)N1CCOCC1	·	-3	71*	-2	-0.32	0.54
SMILES	KCC2 mod	Lmaj promast	Insulin prom inh	WT yeast gro inh	ROMK primary	Ins promoter up
Cc1ccc(-c2c(C(=O)NCc3ccc(F)cc3)oc(=O)c3ccccc23)cc1	0.11	74*	27	62*	-1.2	0.98
CCOC(=O)c1ccc(NC(=O)C(=O)NCC2CCCO2)cc1 (stereo not drawn)	·	7	·	-14	·	-0.94
O=C(NCc1ccccc1)Oc1cccc(Cl)c1	-0.74	-13	62	-2	-0.054	-0.24
Cc1ccc(N2C(=O)C(NC(=O)c3ccccc3)(C(F)(F)F)C3=C2CC(C)(C)CC3=O)cc1 (stereo not drawn)	0.39	89*	33	0	0.53	0
O=c1cc(/C=C/c2c(F)cccc2Cl)[nH]c2ccccc12	0.15	14	·	40	·	·
CCN(CC)S(=O)(=O)c1ccc(N=NC2=C(O)CC(C)(C)CC2=O)cc1	1.6	80*	16	16	·	0.53
Fc1cccc(/C=N/Nc2ncnc3nc[nH]c23)c1	-0.12	29	-17	10	0.16	1.6
CCn1ncc(Br)c1C(=O)N(C)C12CC3CC(CC(C3)C1)C2	-0.72	51*	·	16	-4.5*	-0.35
COc1cnc(-c2ccccc2)nc1Oc1ccccc1C	-0.034	7	·	5	·	1.5
Nc1c(C(=O)c2ccc(F)cc2)oc2ccccc12	-0.034	0	-44	-37	-0.41	-0.73
COc1ccc(/C=C2\C(=O)N(Cc3ccc(F)cc3)CC(=O)N2Cc2ccccc2)cc1	-0.036	95*	·	17	·	-0.48
O=C(CN1C(=O)CSc2cc(S(=O)(=O)N3CCCCCC3)ccc21)NCCc1ccccc1	-7.8*	33	-61	10	-5.5*	0.11
O=C(C(=O)N1CCN(c2cccc(Cl)c2)CC1)c1c[nH]c2ccccc12	-2.7	3	12	30	-0.51	-0.46
COc1ccc(Br)cc1S(=O)(=O)n1ccnc1	0.68	63*	·	-2	0.99	·
O=C(Nc1cccc(-n2cnnn2)c1)c1ccco1	0.85	95*	·	3	·	1.9
CN(Cc1nc(-c2cnccn2)no1)CC(O)c1ccccc1 (stereo not drawn)	0.061	-3	·	-11	0.2	0.54
Cc1ccc(-c2csc3nnc(SCC(=O)Nc4cccc(C)n4)n23)cc1	-0.84	10	·	-2	·	-0.25
N#Cc1ccc(CSc2nnc(-c3ccncc3)n2CCc2ccccc2)cc1	0.2	90*	·	7	0.16	-0.54
COc1ccc(/C=C/C(=O)N(C)Cc2cccs2)cc1S(=O)(=O)N1CCOCC1	-0.94	-2	·	-7	0.13	-0.3
CC1(C)CC(=O)c2sc(NC(=O)CCS(=O)(=O)c3ccccc3)nc2C1	·	78*	·	-17	·	1.9
COc1ccc(NC(=O)C2CCN(C(=O)c3cccs3)CC2)c(OC)c1	0.043	1	16	-13	·	-0.18
CC(O)CNCCCCOc1ccc(OCc2ccccc2)cc1 (stereo not drawn)	-1.1	97*	·	-12	-0.022	-0.1
Cc1cccc(C(=O)NC(=S)NNC(=O)COc2ccc(Cl)cc2)c1	47*	-1	·	64*	3.3*	-0.09
COC(=O)c1c[nH]n2c(=O)c(Cc3ccc(F)cc3Cl)c(C)nc12	0.047	28	·	6	-0.26	3.4*
Cc1ccc2nc(Cl)c(/C=N/NC(=O)c3ccccc3O)cc2c1	-1.1	-11	18	62*	0.3	-0.04
CC(C)Cc1nnc(NC(=O)CCC(=O)NC2CCCc3ccccc32)s1 (stereo not drawn)	0.062	96*	·	-7	·	·
COc1ccccc1C(=O)NC(=S)NNC(=O)c1sc2ccccc2c1Cl	34*	90*	·	5	·	0.82

Bioassay records as filed in PubChem BioAssay.
